Only some compounds are listed: those with a hit (about 10% of all), similar ones and a draw of the others.
3T3 cytotox – cytotoxic compounds in NIH 3T3 cells; AID 1345082; actives 4.3% (n = 94,000); Potency, µM (titrated, usually from 96.7 µM), inactives show at the top dose activity change, negative = cytotoxicity, most hits filed as inhibitors; NIH 3T3 viability, CellTiter-Glo ATP luminescence, 48-72 h; also: nearly all actives have a fitted effect of over 55% in size
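NIH 3T3 cells at 400 cells/well received 23 nL of compound by pintool and were incubated 48 or 72 h at 37 °C. Viability was read as ATP-coupled CellTiter-Glo luminescence.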
FLuc inh – Photinus pyralis luciferase inhibition. purified P. pyralis luciferase, luminescence, biochemical. AID 1347043. actives 2.5% (n = 76,000). Potency, µM (series often up to 115 µM), hits mostly inhibitors; also: nearly all actives have a fitted effect of over 65% in size
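Purified P. pyralis luciferase (10nM final) in 50mM Tris acetate pH 7.5, 10mM Mg acetate, 0.01% Tween-20, 0.05% BSA with 10uM D-luciferin and 10uM ATP. Compounds titrated qHTS. Luminescence imaged on CCD.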
GPT2 inhibitor – blocks human glutamate pyruvate transaminase 2. Potency, µM (top dose mostly 57.7 µM), inactives show top-dose activity change, negative = inhibition, most hits filed as inhibitors. actives 0.25% (n = 100,000). Q8TD30. Recombinant GPT2, coupled pyruvate oxidase/HRP Amplex Red fluorescence; also: nearly all actives have a fitted effect of over 60% in size
Target sequence (Q8TD30 whole entry, looked up): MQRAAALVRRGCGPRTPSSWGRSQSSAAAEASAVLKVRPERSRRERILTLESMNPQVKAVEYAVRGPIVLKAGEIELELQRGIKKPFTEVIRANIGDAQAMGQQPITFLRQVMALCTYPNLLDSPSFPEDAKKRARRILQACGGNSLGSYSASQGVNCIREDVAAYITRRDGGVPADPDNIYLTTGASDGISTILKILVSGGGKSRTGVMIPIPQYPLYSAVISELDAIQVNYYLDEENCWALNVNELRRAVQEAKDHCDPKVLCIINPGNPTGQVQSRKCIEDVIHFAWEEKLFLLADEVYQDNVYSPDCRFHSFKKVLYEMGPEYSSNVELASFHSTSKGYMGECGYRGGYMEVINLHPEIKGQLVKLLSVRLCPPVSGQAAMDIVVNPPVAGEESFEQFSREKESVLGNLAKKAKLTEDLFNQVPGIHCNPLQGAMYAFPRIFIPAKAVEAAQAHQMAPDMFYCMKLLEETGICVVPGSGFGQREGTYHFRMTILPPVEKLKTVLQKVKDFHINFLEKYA
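Fluorescence of coupled pyruvate oxidase/HRP/Amplex Red system (50uM Amplex, 30 min, dark) reports pyruvate formed by GPT2. Enzyme reaction: 10ng/uL GPT2, 2mM L-alanine, 250uM a-KG, 30 min room temperature, pH 7.5; 50uM AOA control.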
HEK cytotox – kills HEK 293 cells. HEK 293 viability, ATP luminescence (CellTiter-Glo), 48-72 h. actives 6.6% (n = 94,000). Potency, µM (highest dose often 115 µM), for the others: top-dose activity change, negative = cytotoxicity, usual class: inhibitors; also: nearly all actives have a fitted effect of over 60% in size
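HEK 293 cells at 250 cells/well were exposed to compounds by pintool transfer for 48 or 72 hr at 37 degree Celsius, 5% CO2. Viability was read as ATP-coupled luminescence with CellTiter-Glo after 10 min at room temperature.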
NPR1 antag – antagonists of human natriuretic peptide receptor Npr1 | HEK293 hNpr1 GloSensor cGMP, ANP-stimulated luminescence | P16066 | Potency, µM (titrated, usually from 46.3 µM), inactives show at the top dose activity change, negative = inhibition, hits mostly inhibitors | actives 1.6% (n = 76,000); calls by dose curve; also: nearly all actives have a fitted effect of over 60% in size
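HEK293 cells stably expressing human Npr1 and cGMP GloSensor pGS-40F, loaded 2 h with 2% GloSensor reagent, given compound 30 min at room temperature. Luminescence read before and 20 min after 0.1 nM hNppA.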
* = called active by the depositor; i = inactive; ? = inconclusive; . = not tested or not shown; ! = a repeat was not active; [ ] = remark or other dose. Unless noted, calls follow the shape of the dose curve; as a rule, active = well fitted curve in the direction sought with a large enough effect; inconclusive = small, poorly fitted or top-dose-only effect, or another doubt; inactive = no such curve, though single readings can be large; an effect the other way counts as inactive or inconclusive. % is scaled to controls: 0 for no effect and ±100 for the full control effect; potency is read from the fitted curve at half-maximal effect.

SMILES | 3T3 cytotox | FLuc inh | GPT2 inhibitor | HEK cytotox | NPR1 antag
Cc1ccc([S+](=O)([O-])N2CCCN(CCn3nc4n(c3=O)CCCC4)CC2)cc1 | -23.9% | . | . | -16.5% | .
Cn1nccc1C(=O)NCC1Cn2cccc2CN1Cc1ccccc1 (centres undefined) | ? | i | i | 79.4µM* | -5.1%
CN1CCN(c2nc(C(=O)NC(C)(C)C)cs2)CC1 | -12.4% | i | -7.6% | 3.6% | 5.5%
O=C(CCC1CCCC1)N1CCCC(c2nc(CCOCC3CCOCC3)no2)C1 (centres undefined) | ? | i | 2.4% | ? | ?
COc1ccccc1NC(=O)Cn1c(-c2ccccc2)nc(C)c(CCO)c1=O | ? | i | i | 35.5µM* | -11.6%
O=C(Nc1ccc2ncnc(N3CCCC3)c2c1)c1ccc(F)c(F)c1 | 35.5µM* | i | -4.0% | ? | -21.2%
Cc1ccc(S(=O)(=O)N2CCCC(CCC(=O)NCc3cccc(F)c3)C2)cc1 (centres undefined) | ? | i | -8.8% | ? | 3.9%
CC(C)c1nc(-c2ccc(OC3CCN(C(=O)c4ccoc4)C3)cc2)no1 (centres undefined) | ? | . | 4.8% | 31.6µM* | .
CN(C)C(=O)N(C)C1CCc2ccccc2C1 (centres undefined) | -26.1%[138 µM] | i | -4.2%[88.5 µM] | -7.8%[172 µM] | 4.3%[70.6 µM]
OC(c1nc(Nc2ccc(Cl)c(C(F)(F)F)c2)n[nH]1)C1CC1 (centres undefined) | 50.1µM* | ? | -3.2%[88.5 µM] | 56.2µM* | ?
OC(c1cccc(C(F)(F)F)c1)c1nc(Nc2cccc(Cl)c2)n[nH]1 (centres undefined) | 50.1µM* | i | i | 63.1µM* | ?
O=C1CCN(S(=O)(=O)c2ccccc2)CCCC(C(=O)NCCCN2CCOCC2)CCN1 (centres undefined) | 4.3% | i | 4.5% | -5.1% | 5.0%
O=C(Nc1ccc2c(N3CCCCC3)ncnc2c1)c1ccsc1 | ? | ? | ? | ? | -16.8%
COc1ccc(OCC2CN(Cc3cccs3)[S+](=O)([O-])c3cnccc3O2)cc1 (centres undefined) | -26.1%[46.1 µM] | . | -7.1%[27.3 µM] | ? | .
O=C(O)C1(c2ccccc2)CCN(S(=O)(=O)c2ccccc2)CC1 | 79.4µM* | . | -9.2% | i | .
CCCNC(=O)[C@@H]1Cc2c[nH]c3cccc(c23)[C@H](CC(C)C)N1 | ? | i | 3.9%[88.5 µM] | 50.1µM* | -1.8%[70.6 µM]
COc1ccc(C(=O)NC2CCN(Cc3ccc(-c4ccccc4OC)cc3)C2)cc1 (centres undefined) | 22.4µM* | . | i | ? | .
COCc1nc(-c2ccc(OC3CN(C(=O)Cc4ccccc4)C3)cc2)no1 | ? | i | -1.7% | ? | -23.7%
O=C1Nc2ccc(-c3cccc(C(F)(F)F)c3)cc2C(=O)N2CCN(C(=O)c3ccco3)C[C@@H]12 | ? | i | -5.1% | 39.8µM* | -18.7%
COc1cc(OC)cc(C(=O)N2CCC(c3n[nH]c(=O)n3Cc3ccc(F)cc3)CC2)c1 | 17.8µM* | i | 0.9% | 0.6% | 0.0%
COc1cccc(Nc2ncc3c(n2)C(C)(C(=O)Nc2ccc(OC)nc2)CC3)c1 (centres undefined) | ? | i | -6.8%[88.5 µM] | 89.1µM* | 3.8%[70.6 µM]
COc1ccc(-c2nc(CN3CC[C@H]4CC[C@@H](C3)N4)c(C)o2)c(OC)c1C | ? | i | i[11.5 µM] | ? | -1.1%
Clc1ccc(Cn2ccnc2-c2cc3n(n2)CCCNC3)cc1Cl | 25.1µM* | i | 4.7% | ? | -3.8%
COc1cccc(C(=O)N2CCC(C(=O)N3CCC4(CC3)CC(=O)Nc3ccccc3O4)CC2)c1 | -8.7% | . | -3.3% | ? | .
CCN1CCCC2(Cc3ccccc3CN([S+](=O)([O-])c3ccccc3)C2)C1 (centres undefined) | 0.3% | . | i | -17.0% | .
SMILES | 3T3 cytotox | FLuc inh | GPT2 inhibitor | HEK cytotox | NPR1 antag
COc1ccc(-c2ccc3ncc(Nc4cccc(F)c4)n3n2)cc1OC | ? | i | -21.0%[88.5 µM] | 63.1µM* | 4.4%[70.6 µM]
COc1ccc(CC(=O)NCCNC(=O)c2ccc(-c3cccc(C(F)(F)F)c3)cc2)cc1 | -24.5% | . | . | 25.1µM* | .
Cc1cc2nc3n(c(=O)c2n1CC(=O)NCc1ccccc1Cl)CCCCC3 | -20.0% | i | i | ? | 1.3%
Cc1noc(C)c1-c1cc(-c2ccc([S+](C)(=O)[O-])cc2)cn2cncc12 | ? | i | -3.7%[88.5 µM] | ? | 0.7%[70.6 µM]
COc1cc(OC)c(NC(=O)N2c3ccccc3CC2c2nc(C3CC3)no2)cc1Cl (centres undefined) | -4.2% | i | -15.4% | -4.0% | -14.4%
COCCN1C(=O)N(CC(C)C)C(=O)C12CCN(Cc1cnn(-c3ccccc3OC)c1)CC2 | ? | i | -2.6% | -9.3% | -5.1%
CC(C)CCN1CCOc2cc(C(=O)NCc3cccs3)ccc2C1 | ? | i | ? | ? | -4.9%[70.6 µM]
C[C@H]1/C=C/C=C/C=C/C=C/C=C/[C@@H](O)[C@H](C(=O)O)[C@H](O)C[C@H](O)CCC[C@H](O)C[C@H](O)C[C@H](O)[C@@H](C)C(=O)O[C@@H]1C | . | . | 3.5%[17.1 µM] | . | .
COc1ccc(-c2noc([C@@H]3CCCN3C(=O)c3cc4ccccc4[nH]3)n2)cc1OC | -9.7% | i | -2.1% | -13.7% | -3.7%
COc1ccc(-c2[nH]nc3ncc(-c4ccc(OC)nc4)nc23)c(C)c1 | ? | i | 4.2%[88.5 µM] | 22.4µM* | 4.4%[70.6 µM]
O=C(NCC1CC1)c1nc2c(o1)CCN(Cc1ccc3[nH]ccc3c1)CC2 | ? | i | -5.8%[88.5 µM] | ? | 1.7%[70.6 µM]
O=C(Cc1cccc(Cl)c1)N1CCC2(CC1)CCN(Cc1cccs1)c1ccccc1O2 | ? | i | -29.5% | 25.1µM* | 12.8%
Cn1ncc2c(C(=O)Nc3ccccc3F)cc(-c3ccc(C(F)(F)F)cc3)nc21 | 35.5µM* | . | . | ? | .
CC(C)(C)C1CCC2(CC1)NC(=O)N(CC(=O)Nc1ccc3c(c1)OCCO3)C2=O (centres undefined) | 28.2µM* | ? | -2.8% | ? | 0.0%
O=C(Cc1ccccc1)N1CCCC(c2nn(-c3ccc(Cl)cc3)c(=O)[nH]2)C1 (centres undefined) | ? | i | i | ? | 0.9%
COc1ccc(Nc2ccnc(N3CCC(N[S+](=O)([O-])c4cccs4)CC3)n2)cc1 | 35.5µM* | . | i | 25.1µM* | .
O=C(NCCC1CCCCC1)C1CCCN(Cc2cccc(-c3ccsc3)c2)C1 (centres undefined) | ? | . | . | 44.7µM* | .
O=C(NCc1cccc(Cl)c1)c1ccc2nc(-c3cccnc3)oc2c1 | ? | . | i | ? | .
